This note sets out measurements from PubChem BioAssay (NCI).

Common to all, as to experiment: NCI-60 one-dose screen, 48 h (100 = growth as untreated, 0 = no growth, -100 = all killed)
For one assay, the system named is EKVX NSCLC. The settings on record: 10 µM unless noted.
Another assay has as its system SN12C renal. The note with it: 10 µM unless noted.
The test system of another assay is UO-31 renal. The settings on record: 10 µM unless noted.
The test system of a further assay is ACHN renal. The note with it: 10 µM unless noted.
In another assay the test system is CAKI-1 renal. The note with it: 10 µM.
In a further assay the test system is A498 renal. The settings on record: 10 µM unless noted.
Another assay deals with CCRF-CEM leukemia. The note with it: 10 µM unless noted.
The test system of another assay is RPMI-8226 leukemia. The settings on record: 10 µM unless noted.
In a further assay the test system is OVCAR-8 ovarian. The settings on record: 10 µM unless noted.
A further assay has as its system OVCAR-5 ovarian. The settings on record: 10 µM unless noted.
Another assay has as its system OVCAR-4 ovarian. The note with it: 10 µM unless noted.
The next assay relates to SK-OV-3 ovarian. The note with it: 10 µM unless noted.
Another assay has as its system IGROV1 ovarian. The note with it: 10 µM unless noted.
The test system of the next assay is HS 578T breast. The note with it: 10 µM unless noted.
For another assay, the system named is NCI/ADR-RES ovarian. The note with it: 10 µM unless noted.
Another assay has as its system TK-10 renal. The settings on record: 10 µM unless noted.
The subject of a further assay is MOLT-4 leukemia. The settings on record: 10 µM unless noted.
The next assay concerns SR leukemia. The settings on record: 10 µM unless noted.

The panel holds about 83,000 compounds, 20% with a hit somewhere; the sample as a whole holds those more often.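 Interpretation: 100, growth as untreated; towards 0, rising growth inhibition; 0, no net growth; 0 to -100, cell death. Compounds scoring below 10 were considered active.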 Unmarked numbers belong to inactive results. The source made the active and inactive calls.

As for `C/C(Cc1ccc(Cl)cc1)=C(/c1ccccc1)c1ccc(OCCN)cc1`, the growth in the assay on EKVX NSCLC was 98.7%; in the assay with SN12C renal it was 103%; with UO-31 renal, 89.7%; in the assay with ACHN renal, 99.4%; with CAKI-1 renal it was 92.5%; in the assay with A498 renal, 95.8%. Also, the growth in the assay on CCRF-CEM leukemia is 110%; with RPMI-8226 leukemia, 101%; with OVCAR-8 ovarian it was 101%; in the assay with OVCAR-5 ovarian it was 97.4%; in the assay with OVCAR-4 ovarian, 101%; with SK-OV-3 ovarian, 117%. The growth in the assay on IGROV1 ovarian was 98.3%; in the assay with HS 578T breast it was 97.1%; in the assay with NCI/ADR-RES ovarian, 94.8%.
`C(=C(\C1=NCCN1)n1cnc2ccccc21)/c1ccc2ccccc2c1`: the growth in the assay with EKVX NSCLC is 73.2%; in the assay on SN12C renal, 73.3%; in the assay on UO-31 renal, 68%; in the assay on TK-10 renal, 77.8%; in the assay on ACHN renal, 72.9%; in the assay on CAKI-1 renal, 53.3%. The growth with CCRF-CEM leukemia was 63.5%; in the assay on MOLT-4 leukemia, 67%; in the assay on SR leukemia, 42.5%; in the assay on RPMI-8226 leukemia, 67.1%; in the assay with OVCAR-8 ovarian, 88.5%; in the assay on OVCAR-5 ovarian, 79.4%. The growth is 72.6% in the assay on OVCAR-4 ovarian; 66% in the assay with SK-OV-3 ovarian; 81.2% with IGROV1 ovarian; 57.6% in the assay on HS 578T breast; 76.6% in the assay with NCI/ADR-RES ovarian.
For the compound `COc1ccc(-c2nc3cc(Cl)c(Cl)cc3n2CC(=O)N=Nc2c(O)[nH]c3ccc(Cl)cc23)cc1`, the growth was 25.7% with EKVX NSCLC; 23.2% with SN12C renal; 8.66% (active) in the assay with UO-31 renal; 60.9% with TK-10 renal; -33.8% (active) in the assay on ACHN renal; 13.6% in the assay with CAKI-1 renal. The growth is 37.4% in the assay with CCRF-CEM leukemia; 34.5% in the assay with MOLT-4 leukemia; 51.6% with SR leukemia; 40.2% in the assay on RPMI-8226 leukemia; 45.3% with OVCAR-8 ovarian; 35.4% with OVCAR-5 ovarian. The growth in the assay with OVCAR-4 ovarian was 5.4% (active); in the assay with SK-OV-3 ovarian, 52.5%; with IGROV1 ovarian, 5.72% (active); in the assay with HS 578T breast it was 2.89% (active); in the assay on NCI/ADR-RES ovarian, 17.8%.
